The text below walks through data of PubChem BioAssay (Tox21).

SMILES strings stand for the structures. Activity calls are given as the source filed them. Calls follow the shape of the dose curve; as a rule, active = well fitted curve in the direction sought with a large enough effect in the repeat runs; inconclusive = weak or mixed curves; inactive = flat fitted curve, though single readings scatter.

This assay is described as follows: qHTS assay to test for compound auto fluorescence at 590 nm (red) in HepG2 cell free culture (AID 720684). The following applies: cell-free medium autofluorescence, red 540/590 nm; series mostly up to 46 µM. The text has this: U.S. Tox21 Program National Center for Advancing Translational Sciences [NCATS] NIH Chemical Genomics Center [NCGC] U.S. Environmental Protection Agency [EPA] National Institutes of Environmental Health Sciences [NIEHS] National Toxicology Program [NTP] U.S. Food and Drug Administration [FDA] Tox21 Assay Overview: Compound auto fluorescence often interferes with screening of the compound library against various biological targets and signaling pathways. Some of these compounds may have fluorophoric properties. Such properties may interfere with the assay outputs resulting in false positives and/or negatives. To decrease such complications and ensure the compound activities are relevant in terms of biological response, the Tox21 10K compound library was screened for auto fluorescence. From the fluorophores used as reporter signals in our screening assays, the auto fluorescence equivalencies of compounds against three fluorophores have been evaluated: Triamterene, Fluorescein and Rose Bengal sodium for blue, green and red fluorescence, respectively. The fluorescence intensities were measured using Excitation/Emission wavelengths at 405/460nm, 485/535nm and 540/590nm for blue, green and red labels, respectively. This assay includes the red fluorescence data.
Tox21 Assay Protocol Summary: 5 uL of culture medium (MEM containing 10% FBS) per well was dispensed into black wall/clear bottom 1536-well plates using a Multidrop Combi Dispenser (ThermoFisher Scientific, Waltham, MA). After 23 nL compound or DMSO vehicle was transferred into assay plate by a pintool work station (Kalypsys, San Diego, CA), fluorescence intensities in the assay plates were measured by an Envision (PerkinElmer, Shelton, CT) plate reader using three labels for measuring blue, green and red fluorescence at […] 460, 535 and 590nm respectively.
In general terms: qHTS replaces the single test concentration by a dilution series.
As for `NC(=O)c1ccc(N)cc1`, the molecule was classed as inactive.
For `C=C[Si](OC(=C)C)(OC(=C)C)OC(=C)C`, the molecule was called inactive.
The same measure for `O=[N+]([O-])c1ccc(F)cc1F`: “inactive”; for `CCCCCCCCCCCC`: “inactive”; for `COc1cc(C(=O)N2CCCCCCC2)cc(OC)c1OC`: “inactive”.
`CCCCOCCOCCOCc1cc2c(cc1CCC)OCO2`: the call was inactive.
The same measure for `COC(=O)CCSCCC(=O)OC`: “inactive”; for `O=C(O)CCCl`: “inactive”; for `C=C(C)C(=O)OCCCCCCCC(C)C`: “inactive”.
As to `CC(=O)CC(C)(C)C1CCCCC1`, the molecule was called inactive.
Then `CCc1ccc(O)c(OC)c1`, with “inactive”; and `CCCCCOC(=O)CCCCC`, with “inactive”.
Consider `CCOC(=O)c1ccc(C)cc1`, for which the molecule was classed as inactive.
As to `CCC=O`, the molecule was called inactive.
For `NS(=O)(=O)c1cc2c(cc1Cl)NC(C1CC3C=CC1C3)NS2(=O)=O` (stereo not given), the molecule was classed as inactive.
The same measure for `CC(C)OC(=O)c1ccccc1`: “inactive”; for `N[C@@H](C(=O)N[C@@H]1C(=O)N2C(C(=O)O)=C(Cl)CS[C@H]12)c1ccccc1`: “inactive”; for `c1ccc(CC2=NCCN2)cc1`: “inactive”.
The same measure for `COc1c(N2C[C@@H]3CCCN[C@@H]3C2)c(F)cc2c(=O)c(C(=O)O)cn(C3CC3)c12`: “inactive”; for `CC(C[N+](C)(C)C)OC(N)=O` (stereo not given): “inactive”; for `O=C1CCCC(=O)C1`: “inactive”.
Then `COc1nc(N)nc2c1ncn2[C@@H]1O[C@H](CO)[C@@H](O)[C@@H]1O`, with “inactive”; and `CO[Si](CCCOCC1CO1)(OC)OC` (stereo not given), with “inactive”; and `CCOC(=O)Nc1ccc(NCc2ccc(F)cc2)nc1N`, with “inactive”.
With `C[C@@H]1CCN(C(=O)[C@H](CCCN=C(N)N)NS(=O)(=O)c2cccc3c2NC[C@H](C)C3)[C@@H](C(=O)O)C1`, the call was inactive.
With `CO/N=C(/C(=O)N[C@@H]1C(=O)N2C(C(=O)OCOC(=O)C(C)(C)C)=C(C)CS[C@H]12)c1csc(N)n1`, the molecule was called inactive.
Then `CC/C=C\CCOC(C)=O`, with “inactive”; and `O=C1OC(=O)C2CCCCC12` (stereo not given), with “inactive”; and `COCCc1ccc(OCC(O)CNC(C)C)cc1` (stereo not given), with “inactive”.
The same measure for `CCSC(=O)N(CC(C)C)CC(C)C`: “inactive”.
Then `CC1=CC(C)C(C=O)CC1` (stereo not given), with “inactive”; and `CS(=O)(=O)O`, with “inactive”; and `COCCCOCCCOC`, with “inactive”.
In the case of `CCCCCCOC(=O)CCCCC(=O)OCCCCCC`, the outcome was inactive.
Consider `CCN(Cc1ccncc1)C(=O)C(CO)c1ccccc1` (stereo not given), for which the molecule was classed as inactive.
The same measure for `O=C(CCCN1CCN(c2ccccn2)CC1)c1ccc(F)cc1`: “inactive”; for `CC(=O)OC/C=C(\C)CC/C=C(\C)CCC=C(C)C`: “inactive”; for `CCn1nc(C(=O)O)c(=O)c2cc3c(cc21)OCO3`: “inactive”.
On to `CCCC(=O)O[C@]1(C(=O)CO)CC[C@H]2[C@@H]3CCC4=CC(=O)CC[C@]4(C)[C@H]3[C@@H](O)C[C@@]21C`, for which the molecule was classed as inactive.
With `O=c1n(CCO)c(=O)n(CCO)c(=O)n1CCO`, the call was inactive.
